# Laboratory results reported in PMC5540273 (PLoS ONE, 2017).
# Several values for one entry are separate records, joined by “and”; a condition that tells them apart may be missing. Identical values can stand only once. Like-named read-outs stand apart in the source and are kept apart here.
# Key:
# CHEK1 = settings: concentration: 1 μM, replicates: in singlicate, n = 1
# CHEK2 = settings: concentration: 1 μM, replicates: in singlicate, n = 1
# CIT = settings: concentration: 1 μM, replicates: in singlicate, n = 1
# CLK1 = settings: concentration: 1 μM, replicates: in singlicate, n = 1
# CLK2 = settings: concentration: 1 μM, replicates: in singlicate, n = 1
# CLK3 = settings: concentration: 1 μM, replicates: in singlicate, n = 1
# CLK4 = settings: concentration: 1 μM, replicates: in singlicate, n = 1
# CSF1R-autoinhibited = settings: concentration: 1 μM, replicates: in singlicate, n = 1
# CSF1R = settings: concentration: 1 μM, replicates: in singlicate, n = 1
# CSK = settings: concentration: 1 μM, replicates: in singlicate, n = 1
# CSNK1A1L = settings: concentration: 1 μM, replicates: in singlicate, n = 1
# CSNK1A1 = settings: concentration: 1 μM, replicates: in singlicate, n = 1
# CSNK1D = settings: concentration: 1 μM, replicates: in singlicate, n = 1
# CSNK1E = settings: concentration: 1 μM, replicates: in singlicate, n = 1
# CSNK1G1 = settings: concentration: 1 μM, replicates: in singlicate, n = 1
# CSNK1G2 = settings: concentration: 1 μM, replicates: in singlicate, n = 1
# CSNK1G3 = settings: concentration: 1 μM, replicates: in singlicate, n = 1
# CSNK2A1 = settings: concentration: 1 μM, replicates: in singlicate, n = 1
# CSNK2A2 = settings: concentration: 1 μM, replicates: in singlicate, n = 1
# CTK = tested on: T1, CTK; settings: concentration: 1 μM, replicates: in singlicate; n = 1
# T1 construct: gene MATK
# 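Also: KINOMEscan kinase panel screen.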
smiles,measurement,setting,value
Cc1nnc(-c2ccc3occ(-c4ccc(C(C)O)cc4)c3c2)o1 (centres unmarked),%Inh,CHEK1,13%
same,%Inh,CHEK2,15%
same,%Inh,CIT,11%
same,%Inh,CLK1,31%
same,%Inh,CLK2,2%
same,%Inh,CLK3,6%
same,%Inh,CLK4,33%
same,%Inh,CSF1R-autoinhibited,6%
same,%Inh,CSF1R,1%
same,%Inh,CSK,3%
same,%Inh,CSNK1A1L,0%
same,%Inh,CSNK1A1,14%
same,%Inh,CSNK1D,0%
same,%Inh,CSNK1E,7%
same,%Inh,CSNK1G1,0%
same,%Inh,CSNK1G2,9%
same,%Inh,CSNK1G3,0%
same,%Inh,CSNK2A1,25%
same,%Inh,CSNK2A2,53%
same,%Inh,CTK,0%
O=c1cc(N2CCOCC2)nc2n(Cc3cccc(C(F)(F)F)c3)ccn12 [GSK2297543],%Inh,CHEK1,0%
same,%Inh,CHEK2,0%
same,%Inh,CIT,27%
same,%Inh,CLK1,17%
same,%Inh,CLK2,20%
same,%Inh,CLK3,0%
same,%Inh,CLK4,6%
same,%Inh,CSF1R-autoinhibited,0%
same,%Inh,CSF1R,0%
same,%Inh,CSK,0%
same,%Inh,CSNK1A1L,16%
same,%Inh,CSNK1A1,24%
same,%Inh,CSNK1D,17%
same,%Inh,CSNK1E,0%
same,%Inh,CSNK1G1,13%
same,%Inh,CSNK1G2,0%
same,%Inh,CSNK1G3,8%
same,%Inh,CSNK2A1,0%
same,%Inh,CSNK2A2,9%
same,%Inh,CTK,0%
COc1ccc(COc2cc(-n3cnc4ccccc43)sc2C(N)=O)cc1 [GSK1024304],%Inh,CHEK1,0%
same,%Inh,CHEK2,0%
same,%Inh,CIT,29%
same,%Inh,CLK1,27%
same,%Inh,CLK2,48%
same,%Inh,CLK3,17%
same,%Inh,CLK4,12%
same,%Inh,CSF1R-autoinhibited,0%
same,%Inh,CSF1R,4%
same,%Inh,CSK,0%
same,%Inh,CSNK1A1L,13%
same,%Inh,CSNK1A1,0%
same,%Inh,CSNK1D,0%
same,%Inh,CSNK1E,30%
same,%Inh,CSNK1G1,11%
same,%Inh,CSNK1G2,5%
same,%Inh,CSNK1G3,22%
same,%Inh,CSNK2A1,4%
same,%Inh,CSNK2A2,13%
same,%Inh,CTK,0%
CC(C)(CN)c1nc(-c2ccc(Cl)c(O)c2)c(-c2ccncc2)[nH]1.O=C(O)C(F)(F)F [SB-477794],%Inh,CHEK1; 1 µM,20% and 10%
same,%Inh,CHEK2; 1 µM,41% and 59%
same,%Inh,CIT; 1 µM,100% and 99.4%
same,%Inh,CLK1; 1 µM,14% and 3%
same,%Inh,CLK2,0%
same,%Inh,CLK3; 1 µM,1% and 11%
same,%Inh,CLK4; 1 µM,6% and 11%
same,%Inh,CSF1R-autoinhibited; 1 µM,12% and 52%
same,%Inh,CSF1R; 1 µM,50% and 43%
same,%Inh,CSK; 1 µM,44% and 28%
same,%Inh,CSNK1A1L; 1 µM,85% and 81%
same,%Inh,CSNK1A1; 1 µM,96.3% and 93.8%
same,%Inh,CSNK1D; 1 µM,97% and 96.6%
same,%Inh,CSNK1E,99.6%
same,%Inh,CSNK1G1; 1 µM,0% and 5%
same,%Inh,CSNK1G2; 1 µM,0% and 7%
same,%Inh,CSNK1G3; 1 µM,22% and 14%
same,%Inh,CSNK2A1,0%
same,%Inh,CSNK2A2; 1 µM,11% and 0%
same,%Inh,CTK,0%
NCCNS(=O)(=O)c1ccc(-c2ccnc3[nH]ccc23)cc1 [GSK977617],%Inh,CHEK1; 1 µM,8% and 21%
same,%Inh,CHEK2; 1 µM,72% and 63%
same,%Inh,CIT; 1 µM,65% and 48%
same,%Inh,CLK1; 1 µM,95.5% and 95.4%
same,%Inh,CLK2; 1 µM,94.8% and 95.5%
same,%Inh,CLK3; 1 µM,64% and 83%
same,%Inh,CLK4; 1 µM,97.7% and 96%
same,%Inh,CSF1R-autoinhibited; 1 µM,11% and 0%
same,%Inh,CSF1R; 1 µM,46% and 19%
same,%Inh,CSK,0%
same,%Inh,CSNK1A1L; 1 µM,76% and 61%
same,%Inh,CSNK1A1; 1 µM,88% and 93.1%
same,%Inh,CSNK1D; 1 µM,77% and 70%
same,%Inh,CSNK1E; 1 µM,85% and 86%
same,%Inh,CSNK1G1; 1 µM,20% and 0%
same,%Inh,CSNK1G2; 1 µM,58% and 24%
same,%Inh,CSNK1G3; 1 µM,51% and 59%
same,%Inh,CSNK2A1; 1 µM,72% and 56%
same,%Inh,CSNK2A2; 1 µM,63% and 56%
same,%Inh,CTK,0%
NCC(NC(=O)c1cc(-c2cn[nH]c2)c(-c2ccnc3[nH]ccc23)s1)c1ccccc1.O=C(O)C(F)(F)F.O=C(O)C(F)(F)F (centres unmarked) [GSK1325775],%Inh,CHEK1,37%
same,%Inh,CHEK2,86%
same,%Inh,CIT,96.6%
same,%Inh,CLK1,74%
same,%Inh,CLK2,68%
same,%Inh,CLK3,70%
same,%Inh,CLK4,66%
same,%Inh,CSF1R-autoinhibited,0%
same,%Inh,CSF1R,26%
same,%Inh,CSK,10%
same,%Inh,CSNK1A1L,87%
same,%Inh,CSNK1A1,93.3%
same,%Inh,CSNK1D,91.9%
same,%Inh,CSNK1E,99.4%
same,%Inh,CSNK1G1,55%
same,%Inh,CSNK1G2,90%
same,%Inh,CSNK1G3,81%
same,%Inh,CSNK2A1,15%
same,%Inh,CSNK2A2,33%
same,%Inh,CTK,0%
Fc1ccc(-c2ncn(CCCN3CCOCC3)c2-c2ccccn2)cc1 [SB-211742],%Inh,CHEK1,0%
same,%Inh,CHEK2,0%
same,%Inh,CIT,8%
same,%Inh,CLK1,8%
same,%Inh,CLK2,8%
same,%Inh,CLK3,3%
same,%Inh,CLK4,0%
same,%Inh,CSF1R-autoinhibited,0%
same,%Inh,CSF1R,0%
same,%Inh,CSK,0%
same,%Inh,CSNK1A1L,0%
same,%Inh,CSNK1A1,36%
same,%Inh,CSNK1D,10%
same,%Inh,CSNK1E,9%
same,%Inh,CSNK1G1,5%
same,%Inh,CSNK1G2,0%
same,%Inh,CSNK1G3,0%
same,%Inh,CSNK2A1,0%
same,%Inh,CSNK2A2,0%
same,%Inh,CTK,0%
